Experiments:
[1] = target: Serine/threonine-protein kinase MRCK alpha (Homo sapiens) (UniProt Q5VT25); conditions: at 0.1 µM
[2] = target: Serine/threonine-protein kinase MRCK alpha (Homo sapiens) (UniProt Q5VT25); conditions: at 1 µM
[3] = target: Serine/threonine-protein kinase MRCK beta (Homo sapiens) (UniProt Q9Y5S2); conditions: at 0.1 µM
[4] = target: Serine/threonine-protein kinase MRCK beta (Homo sapiens) (UniProt Q9Y5S2); conditions: at 1 µM
[5] = target: Ribosomal protein S6 kinase alpha-5 (Homo sapiens) (UniProt O75582); conditions: at 0.1 µM
[6] = target: Ribosomal protein S6 kinase alpha-5 (Homo sapiens) (UniProt O75582); conditions: at 1 µM
[7] = target: Ribosomal protein S6 kinase alpha-4 (Homo sapiens) (UniProt O75676); conditions: at 0.1 µM
Ribosomal protein S6 kinase alpha-4 (Homo sapiens), sequence (O75676 whole entry, looked up): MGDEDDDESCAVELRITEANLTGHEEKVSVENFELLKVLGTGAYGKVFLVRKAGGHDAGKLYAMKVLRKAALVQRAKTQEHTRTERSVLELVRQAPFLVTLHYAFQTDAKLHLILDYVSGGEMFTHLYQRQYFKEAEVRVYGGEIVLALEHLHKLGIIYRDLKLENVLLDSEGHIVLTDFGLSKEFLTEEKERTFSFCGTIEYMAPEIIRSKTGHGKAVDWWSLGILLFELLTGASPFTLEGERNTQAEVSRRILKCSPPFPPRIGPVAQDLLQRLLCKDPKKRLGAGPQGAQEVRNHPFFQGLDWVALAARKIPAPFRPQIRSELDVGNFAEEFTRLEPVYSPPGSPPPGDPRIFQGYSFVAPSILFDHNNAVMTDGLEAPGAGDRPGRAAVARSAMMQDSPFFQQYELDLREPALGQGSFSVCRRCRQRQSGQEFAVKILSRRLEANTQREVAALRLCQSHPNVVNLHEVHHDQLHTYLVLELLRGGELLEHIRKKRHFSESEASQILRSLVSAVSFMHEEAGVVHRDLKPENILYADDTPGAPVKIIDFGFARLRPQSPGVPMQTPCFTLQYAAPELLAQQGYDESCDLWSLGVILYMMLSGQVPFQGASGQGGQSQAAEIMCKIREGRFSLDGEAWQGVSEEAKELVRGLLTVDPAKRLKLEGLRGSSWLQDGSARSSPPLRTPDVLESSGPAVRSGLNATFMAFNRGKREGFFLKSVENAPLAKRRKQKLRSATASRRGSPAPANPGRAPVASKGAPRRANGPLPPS

[8] = target: Ribosomal protein S6 kinase alpha-4 (Homo sapiens) (UniProt O75676); conditions: at 1 µM
[9] = target: Ribosomal protein S6 kinase beta-1 (Homo sapiens) (UniProt P23443); conditions: at 0.1 µM
[10] = target: Ribosomal protein S6 kinase beta-1 (Homo sapiens) (UniProt P23443); conditions: at 1 µM
[11] = target: T1, 3-phosphoinositide-dependent protein kinase 1 (Homo sapiens) (UniProt O15530); conditions: at 0.1 µM;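 note: values are mean inhibition of PDK1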
T1 sequence (whole entry): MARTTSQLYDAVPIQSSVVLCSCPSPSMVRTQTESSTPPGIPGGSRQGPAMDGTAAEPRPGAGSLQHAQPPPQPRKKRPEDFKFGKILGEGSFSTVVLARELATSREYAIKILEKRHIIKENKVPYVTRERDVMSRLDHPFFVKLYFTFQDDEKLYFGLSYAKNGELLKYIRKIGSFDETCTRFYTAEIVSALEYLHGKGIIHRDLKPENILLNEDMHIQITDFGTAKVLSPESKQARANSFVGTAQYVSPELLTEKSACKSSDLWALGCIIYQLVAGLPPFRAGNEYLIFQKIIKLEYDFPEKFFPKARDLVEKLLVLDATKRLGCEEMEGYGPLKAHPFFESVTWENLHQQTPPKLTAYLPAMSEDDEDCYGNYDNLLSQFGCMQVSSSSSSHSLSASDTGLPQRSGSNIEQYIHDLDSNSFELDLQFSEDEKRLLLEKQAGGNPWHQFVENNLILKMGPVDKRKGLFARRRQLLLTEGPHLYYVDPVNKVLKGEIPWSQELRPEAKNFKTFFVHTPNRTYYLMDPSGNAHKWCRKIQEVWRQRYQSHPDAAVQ

[12] = target: cAMP-dependent protein kinase catalytic subunit alpha (Homo sapiens) (UniProt P17612); conditions: at 0.1 µM
[13] = target: cAMP-dependent protein kinase catalytic subunit alpha (Homo sapiens) (UniProt P17612); conditions: at 1 µM
[14] = target: Protein kinase C alpha type (Homo sapiens) (UniProt P17252); conditions: at 0.1 µM
[15] = target: Protein kinase C alpha type (Homo sapiens) (UniProt P17252); conditions: at 1 µM
[16] = target: Protein kinase C beta type (Homo sapiens) (UniProt P05771); conditions: at 0.1 µM
[17] = target: Protein kinase C beta type (Homo sapiens) (UniProt P05771); conditions: at 1 µM
[18] = target: Protein kinase C eta type (Homo sapiens) (UniProt P24723); conditions: at 0.1 µM
[19] = target: Protein kinase C eta type (Homo sapiens) (UniProt P24723); conditions: at 1 µM
[20] = target: Protein kinase C gamma type (Homo sapiens) (UniProt P05129); conditions: at 0.1 µM;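 note: values are mean percent inhibition of PKC gamma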

Serine/threonine-protein kinase MRCK beta (Homo sapiens), sequence (Q9Y5S2 whole entry): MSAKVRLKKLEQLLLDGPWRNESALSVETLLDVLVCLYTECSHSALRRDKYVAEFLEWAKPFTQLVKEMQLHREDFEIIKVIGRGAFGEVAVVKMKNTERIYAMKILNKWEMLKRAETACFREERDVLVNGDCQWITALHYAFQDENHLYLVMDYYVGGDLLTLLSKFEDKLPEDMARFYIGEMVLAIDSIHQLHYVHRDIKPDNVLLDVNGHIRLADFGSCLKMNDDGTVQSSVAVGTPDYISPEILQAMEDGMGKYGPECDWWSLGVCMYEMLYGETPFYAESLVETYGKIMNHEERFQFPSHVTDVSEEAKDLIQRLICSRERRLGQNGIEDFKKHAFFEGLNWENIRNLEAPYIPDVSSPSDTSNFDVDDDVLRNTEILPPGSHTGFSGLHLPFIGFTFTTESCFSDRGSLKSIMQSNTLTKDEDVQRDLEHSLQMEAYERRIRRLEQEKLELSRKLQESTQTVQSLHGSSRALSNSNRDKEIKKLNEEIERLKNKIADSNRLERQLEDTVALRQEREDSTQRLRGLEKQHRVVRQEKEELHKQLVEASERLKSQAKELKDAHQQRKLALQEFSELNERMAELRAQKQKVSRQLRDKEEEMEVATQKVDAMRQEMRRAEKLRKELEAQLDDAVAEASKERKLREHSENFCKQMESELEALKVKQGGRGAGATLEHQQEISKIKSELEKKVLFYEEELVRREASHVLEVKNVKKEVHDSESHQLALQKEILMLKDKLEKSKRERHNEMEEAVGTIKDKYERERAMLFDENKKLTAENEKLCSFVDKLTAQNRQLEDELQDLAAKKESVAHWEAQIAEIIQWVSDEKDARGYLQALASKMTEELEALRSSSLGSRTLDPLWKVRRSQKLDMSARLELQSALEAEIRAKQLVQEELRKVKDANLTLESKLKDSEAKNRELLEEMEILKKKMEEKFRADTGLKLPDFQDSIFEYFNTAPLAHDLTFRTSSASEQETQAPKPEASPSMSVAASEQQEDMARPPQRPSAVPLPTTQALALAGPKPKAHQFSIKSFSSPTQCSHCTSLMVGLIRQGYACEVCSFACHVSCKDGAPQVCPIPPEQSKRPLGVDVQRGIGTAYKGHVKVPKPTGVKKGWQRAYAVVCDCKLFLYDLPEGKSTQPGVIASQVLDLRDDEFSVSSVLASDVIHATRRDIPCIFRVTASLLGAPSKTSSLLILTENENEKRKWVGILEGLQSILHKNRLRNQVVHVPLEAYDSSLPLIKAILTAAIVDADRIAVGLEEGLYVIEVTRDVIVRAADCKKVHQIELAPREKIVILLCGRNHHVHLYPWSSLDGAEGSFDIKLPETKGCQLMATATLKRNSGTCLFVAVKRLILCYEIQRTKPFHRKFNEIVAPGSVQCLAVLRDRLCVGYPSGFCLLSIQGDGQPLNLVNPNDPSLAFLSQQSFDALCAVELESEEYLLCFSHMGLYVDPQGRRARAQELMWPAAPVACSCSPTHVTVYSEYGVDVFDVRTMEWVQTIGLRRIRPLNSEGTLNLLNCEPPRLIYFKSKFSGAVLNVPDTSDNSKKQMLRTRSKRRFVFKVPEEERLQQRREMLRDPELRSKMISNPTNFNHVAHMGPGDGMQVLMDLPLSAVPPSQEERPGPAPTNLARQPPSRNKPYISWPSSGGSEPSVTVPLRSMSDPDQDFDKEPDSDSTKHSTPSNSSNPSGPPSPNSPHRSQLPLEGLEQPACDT
Serine/threonine-protein kinase MRCK alpha (Homo sapiens), sequence (Q5VT25 whole entry): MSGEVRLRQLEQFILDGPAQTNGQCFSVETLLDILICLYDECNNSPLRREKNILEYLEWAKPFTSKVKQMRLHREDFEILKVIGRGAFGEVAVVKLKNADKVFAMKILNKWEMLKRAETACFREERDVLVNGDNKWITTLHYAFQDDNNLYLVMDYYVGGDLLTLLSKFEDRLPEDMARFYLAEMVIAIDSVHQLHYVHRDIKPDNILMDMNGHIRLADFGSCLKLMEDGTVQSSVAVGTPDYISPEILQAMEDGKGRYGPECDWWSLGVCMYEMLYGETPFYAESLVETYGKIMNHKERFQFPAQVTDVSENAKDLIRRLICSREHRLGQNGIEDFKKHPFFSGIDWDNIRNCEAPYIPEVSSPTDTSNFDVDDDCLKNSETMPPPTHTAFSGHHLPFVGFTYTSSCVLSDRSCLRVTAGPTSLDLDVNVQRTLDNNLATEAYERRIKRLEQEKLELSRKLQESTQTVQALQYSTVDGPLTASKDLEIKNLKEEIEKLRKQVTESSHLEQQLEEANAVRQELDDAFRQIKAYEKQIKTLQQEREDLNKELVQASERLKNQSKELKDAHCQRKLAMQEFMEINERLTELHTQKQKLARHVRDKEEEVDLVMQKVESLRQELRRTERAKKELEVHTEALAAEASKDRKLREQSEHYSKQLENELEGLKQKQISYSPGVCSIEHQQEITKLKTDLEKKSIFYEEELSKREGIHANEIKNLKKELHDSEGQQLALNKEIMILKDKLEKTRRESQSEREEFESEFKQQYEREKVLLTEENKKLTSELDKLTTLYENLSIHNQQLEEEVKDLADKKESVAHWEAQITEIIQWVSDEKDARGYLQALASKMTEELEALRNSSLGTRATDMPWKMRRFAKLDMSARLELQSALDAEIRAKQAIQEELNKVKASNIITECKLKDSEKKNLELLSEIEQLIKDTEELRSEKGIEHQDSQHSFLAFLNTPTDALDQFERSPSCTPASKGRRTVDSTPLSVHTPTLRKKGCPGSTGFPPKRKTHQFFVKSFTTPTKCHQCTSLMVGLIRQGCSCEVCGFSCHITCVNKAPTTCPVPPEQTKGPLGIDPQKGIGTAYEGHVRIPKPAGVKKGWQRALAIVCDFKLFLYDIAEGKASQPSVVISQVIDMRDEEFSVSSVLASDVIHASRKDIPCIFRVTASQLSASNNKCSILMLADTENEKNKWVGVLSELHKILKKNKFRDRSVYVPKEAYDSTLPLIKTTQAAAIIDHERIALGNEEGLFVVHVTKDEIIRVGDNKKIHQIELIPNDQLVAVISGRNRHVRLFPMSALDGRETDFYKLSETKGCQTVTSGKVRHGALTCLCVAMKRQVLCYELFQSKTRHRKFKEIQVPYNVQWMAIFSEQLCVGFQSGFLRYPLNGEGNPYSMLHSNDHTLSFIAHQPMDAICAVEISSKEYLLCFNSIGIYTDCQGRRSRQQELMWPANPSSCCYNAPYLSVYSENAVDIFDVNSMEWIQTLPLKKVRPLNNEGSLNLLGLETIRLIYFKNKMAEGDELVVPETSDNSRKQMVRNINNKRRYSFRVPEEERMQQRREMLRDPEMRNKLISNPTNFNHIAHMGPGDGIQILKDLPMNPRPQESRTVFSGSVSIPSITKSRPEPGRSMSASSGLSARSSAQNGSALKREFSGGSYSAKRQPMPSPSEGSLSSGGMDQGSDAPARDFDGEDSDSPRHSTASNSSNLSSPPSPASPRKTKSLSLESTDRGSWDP

Compound	inhibition [1] [%]	inhibition [2] [%]	inhibition [3] [%]	inhibition [4] [%]	inhibition [5] [%]	inhibition [6] [%]	inhibition [7] [%]	inhibition [8] [%]	inhibition [9] [%]	inhibition [10] [%]	inhibition [11] [%]	inhibition [12] [%]	inhibition [13] [%]	inhibition [14] [%]	inhibition [15] [%]	inhibition [16] [%]	inhibition [17] [%]	inhibition [18] [%]	inhibition [19] [%]	inhibition [20] [%]
Cc1ccc2c(-c3ccnc(Nc4cccc(C(F)(F)F)c4)n3)c(-c3ccccc3)nn2n1	1.06	5.98	0.83	1.46	-3.38	-4.64	2.52	3.99	2.1	2.71	0.65	2.43	4.26	1.57	10.6	0.54	3.6	5.12	4.11	-1.08
NS(=O)(=O)c1cccc(-c2cc3ccncc3cc2OCc2ccccc2)c1	0.79	-0.95	1.07	0.42	6.93	5.54	2.88	6.76	1.84	1.18	0.97	1.81	3.34	1.18	1.96	-0.33	0.71	2.45	2.7	3.28
Nc1nccc(-c2c(-c3ccc(F)cc3)ncn2CCCN2CCOCC2)n1	0.42	1.54	0.49	1.1	6.47	6.81	4.22	3.46	1.35	1.45	0.38	3.31	9.33	0.84	4.5	1.5	7.05	4.26	7.49	3.25
CN(C)C(=O)O[C@@H]1CN[C@@H](C#Cc2cc3ncnc(Nc4ccc(OCc5cccc(F)c5)c(Cl)c4)c3s2)C1	0.14	1.14	-0.75	0.85	0.39	2.9	-1.34	2.41	0.37	1.14	0.77	0.67	1.2	0.33	1.13	-1.27	2.12	4.86	1.38	-1.57
c1ccc(Nc2ncc(-c3ccccc3)o2)cc1	1.05	2.6	-0.11	0.28	3.68	3.58	2.52	3.34	3.16	5	4.59	2.19	3.41	1.37	2.47	-0.26	-0.49	2.48	5.31	2.57
ON=C1CCc2cc(-c3nc(C4CCNCC4)[nH]c3-c3ccncc3)ccc21	1.01	1.89	-0.75	1.17	-0.09	-0.44	-0.82	1.3	0.43	-1.14	-0.07	1.54	18.8	1.13	2.47	-0.12	11.1	-0.55	2.63	-1.91
O=C1Nc2ccc(-c3cccnc3)cc2C1=Cc1cc(Br)c(O)c(Br)c1	0.24	-0.62	0.92	1.01	3.3	3.39	0.89	2.67	2.32	2.15	3.18	1.62	1.19	1.72	2.45	0.24	-1.03	3.09	0.7	4.09
Nc1nccc(C#Cc2cncnc2Nc2ccc(OCc3cccc(F)c3)c(Cl)c2)n1	0.06	-0.95	-0.16	2.38	4.15	4.83	1.39	4.41	1.09	1.35	2.4	1.49	2.74	1.36	1.81	2.69	2.19	2.81	-0.12	5
Cc1nc(-c2ccccc2)n2nc(NCCCN3CCOCC3)ncc12	6.14	2.64	0.51	0.04	0.53	1.08	2.47	3.6	1.34	2.24	2.52	2.1	2.12	-0.23	0.9	-0.19	0.04	0.77	4.23	2.71
O=C1Nc2ccccc2/C1=C/Nc1ccc2[nH]c(=O)[nH]c2c1	-0.3	1.93	-0.63	-1.04	3.99	5.92	3.86	16.6	2.55	11.1	9.34	2.27	4.1	0.57	2.34	0.19	4.33	3.3	3.84	2.03
N#Cc1cccc(Nc2nccc(-c3cnn4ncccc34)n2)c1	0	2.93	-1.54	1.01	3.66	8.54	2.1	8.46	0.58	3.59	2.83	2.6	12.8	26.2	72.8	2.69	20	7.07	31.9	6.2
COc1cc2ncnc(Nc3ccc(C)c(O)c3)c2cc1OC	0.29	0.79	1.59	0.25	5.09	4.76	4.36	2.32	3.34	2.36	1.3	2.17	3.17	1.06	3.24	1.28	5.43	3.76	0.65	2.11
CS(=O)(=O)Nc1cccc(-c2ccc3c(NC(=O)C4CC4)n[nH]c3c2)c1	1.58	2.47	0.84	1.32	1.49	1.04	0.62	2.85	1.15	1.9	-0.34	0.91	1.02	0.79	1.61	-1.18	-0.16	1.82	3.34	1.6

— ChEMBL document CHEMBL1961873, “Compounds: GSK PKIS; Assays: Nanosyn kinase panel” (2012)
